Screens from PubChem BioAssay.
Hits are enriched below; roughly 11% of the tested compounds scored in any of these assays.
USP17 inh: inhibitors of human USP17 deubiquitinase; inhibition, % at 50 µM; 47,000 compounds, 6.5% hits; purified USP17, Ub-rhodamine cleavage fluorescence, 3 h; Ubiquitin carboxyl-terminal hydrolase 17-like protein 5 (Homo sapiens), A8MUK1
USP30 inh: inhibitors of human USP30 deubiquitinase | Ubiquitin carboxyl-terminal hydrolase 30 (Homo sapiens), Q70CQ3 | purified USP30, Ub-rhodamine cleavage fluorescence | inhibition, % at 25 µM | 47,000 compounds, 5.3% hits
Target sequence (Q70CQ3 whole entry, looked up): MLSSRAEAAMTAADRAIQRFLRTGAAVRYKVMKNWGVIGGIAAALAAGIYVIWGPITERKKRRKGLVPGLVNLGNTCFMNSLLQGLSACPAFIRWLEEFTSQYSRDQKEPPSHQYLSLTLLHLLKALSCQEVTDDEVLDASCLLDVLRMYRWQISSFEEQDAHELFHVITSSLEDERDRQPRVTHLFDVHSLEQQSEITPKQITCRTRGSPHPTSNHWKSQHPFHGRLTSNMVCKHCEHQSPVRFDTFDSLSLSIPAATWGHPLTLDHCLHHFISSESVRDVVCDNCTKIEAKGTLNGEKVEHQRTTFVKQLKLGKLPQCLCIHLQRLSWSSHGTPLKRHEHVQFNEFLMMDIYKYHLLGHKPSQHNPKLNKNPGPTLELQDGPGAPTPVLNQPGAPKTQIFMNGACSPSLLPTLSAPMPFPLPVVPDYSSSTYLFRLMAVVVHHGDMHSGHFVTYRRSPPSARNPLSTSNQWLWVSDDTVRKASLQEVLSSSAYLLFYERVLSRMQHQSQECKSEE
USP28 inh: inhibitors of human USP28 deubiquitinase; AID 1645857, 2021; Ubiquitin carboxyl-terminal hydrolase 28 (Homo sapiens), Q96RU2; 47,000 compounds, 3% hits; purified USP28, Ub-rhodamine cleavage fluorescence, 30 min; inhibition, % at 25 µM
Numbers without * were called inactive. Rule as the data show it: active = inhibition above about 30%; inactive = the rest.

`CCN(CC)C(=O)Cn1cc(C(=O)C(=O)N2CCCC(C)C2)c2ccccc21` (stereo unspecified) gave USP30 inh 24 and USP28 inh 16.
For O=C(NC1CCCCC1)N1CCc2nc(-c3ccccc3)ncc2C1 the results were USP17 inh 2, USP30 inh 10 and USP28 inh -6.
For COc1ccc(C(=O)C(C)OC(=O)c2cccc(S(=O)(=O)Nc3cc([N+](=O)[O-])ccc3OC)c2)c(OC)c1 (stereo unspecified) the results were USP17 inh 7, USP30 inh 31* and USP28 inh 18.
`Cc1cccc(-n2ccnc(SCC(=O)Nc3ccc(Cl)cc3F)c2=O)c1` gave USP17 inh 76*, USP30 inh 49* and USP28 inh 38*.
For Fc1ccccc1-c1nnc2n1-c1ccccc1SC2 the results were USP17 inh -5, USP30 inh 24 and USP28 inh 5.
Cc1ccc(CNC(=O)c2cnn(-c3ccc([N+](=O)[O-])cc3)c2C2CCNCC2)cc1 was read as USP17 inh -28, USP30 inh 44* and USP28 inh 14.
Screening COc1ccc(C(CNC(=O)CCc2ccccc2)N2CCOCC2)cc1 (stereo unspecified) returned USP17 inh 6, USP30 inh 14 and USP28 inh 4.
`COc1ccccc1C(=O)Nc1ccc2c(c1)nc(CCNC(=O)c1ccccc1F)n2C` gave USP17 inh 23, USP30 inh 16 and USP28 inh 8.
Screening Cc1cnc(C(=O)NC2CC3(CCOCC3)Oc3ccccc32)cn1 (stereo unspecified) returned USP17 inh 14, USP30 inh 5 and USP28 inh 2.
`Cn1nc(C(=O)Nc2cccc(F)c2)c(=O)c2ccccc21` gave USP17 inh 45*, USP30 inh 37* and USP28 inh 21.
`CC(=O)NCCc1ccc(O)cc1` gave USP17 inh 1, USP30 inh 4 and USP28 inh -3.
`CS(=O)(=O)c1cccc(C(=O)Nc2sc3c(c2C(N)=O)CCCCC3)c1` gave USP17 inh -52, USP30 inh -79 and USP28 inh -27.
For Cc1cc(=O)oc2cc(NC(=O)c3ccc(-n4cnnn4)cc3)ccc12 the results were USP17 inh 44*, USP30 inh 27 and USP28 inh 3.
COc1ccc(NS(=O)(=O)c2ccc3oc(SCC(=O)N(C)C4CCS(=O)(=O)C4)nc3c2)cc1 (stereo unspecified) was read as USP17 inh -2.
CCN1C(=O)c2c(C(=O)Nc3ccc(C)cc3)ncn2CC1(C)C(=O)NC1CCCC1 (stereo unspecified) was read as USP17 inh 1, USP30 inh 24 and USP28 inh -3.
O=C(Cc1nnc(-c2cnccn2)o1)Nc1ccc(Cl)c(F)c1 was read as USP17 inh -3, USP30 inh -4 and USP28 inh -4.
Cc1ccsc1C1CCCCCN1S(=O)(=O)c1cc(F)ccc1F (stereo unspecified) was read as USP17 inh 6, USP30 inh -2 and USP28 inh -4.
Screening COc1ccc(Cn2c(=O)sc3ccccc3c2=O)cc1 returned USP17 inh 10, USP30 inh 25 and USP28 inh 44*.
For O=C(Nc1ccccc1)N1CCC2(CN(Cc3ccccc3F)C2)C1 the results were USP17 inh -15, USP30 inh -3 and USP28 inh -3.
For O=C(Nc1ccc2c(c1)OCO2)c1ccccc1-n1cnnn1 the results were USP17 inh -9, USP30 inh -21 and USP28 inh -11.
Screening Cc1nc2ccc(NC(=O)c3ccccc3OCC(=O)Nc3ccccc3F)cc2s1 returned USP17 inh -171, USP30 inh inactive and USP28 inh -208.
`COCCn1cnc2c1c(=O)n(CC(=O)NCc1ccccc1OC)c(=O)n2Cc1ccccc1` gave USP17 inh 31*, USP30 inh 45* and USP28 inh 10.
For O=C(CN1CC2(CCOCC2)Oc2ccccc2C1=O)N1CCCC(O)C1 (stereo unspecified) the results were USP17 inh -6, USP30 inh 0 and USP28 inh -12.
For Cn1c(COc2cccc3cccnc23)nnc1SCC(=O)c1ccc(Cl)cc1Cl the results were USP17 inh 15, USP30 inh -1 and USP28 inh 37*.
`Cn1c(COc2ccccc2)nnc1SCC(=O)Nc1ccc(N2CCOCC2)cc1` gave USP17 inh 22, USP30 inh 31* and USP28 inh 58*.
Cc1cc(C)c2c(c1)C(NC(=O)c1ccc[nH]1)CCO2 (stereo unspecified) was read as USP17 inh 2, USP30 inh 7 and USP28 inh 1.
